Source: PubChem
Hits are enriched below; roughly 2.9% of the tested compounds scored in any of these assays.
dFosB act-1: mouse delta FosB homodimer activation; AID 493131; purified delta FosB, TAMRA-CDK5 oligo fluorescence polarization; percent of positive-control signal above neutral wells; actives 0.99% (n = 340,000); activation, % at 25 µM;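 active means mean activation above about 17%, with every replicate also reaching it, limit read from the data, passing the limit was not always enough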
Target sequence (P13346 whole entry, looked up): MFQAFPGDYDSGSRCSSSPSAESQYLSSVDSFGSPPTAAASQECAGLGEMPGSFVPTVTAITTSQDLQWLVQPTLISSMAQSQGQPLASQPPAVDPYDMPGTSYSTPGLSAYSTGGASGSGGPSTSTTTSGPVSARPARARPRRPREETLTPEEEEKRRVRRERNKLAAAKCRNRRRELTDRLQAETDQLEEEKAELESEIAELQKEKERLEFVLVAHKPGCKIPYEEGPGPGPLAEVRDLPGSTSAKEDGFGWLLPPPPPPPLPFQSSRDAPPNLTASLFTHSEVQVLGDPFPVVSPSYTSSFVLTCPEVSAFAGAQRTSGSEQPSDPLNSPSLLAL
DNA FID counter: displaces DNA intercalator in HCV helicase counter-screen; DNA fluorescent intercalator displacement, fluorescence; inhibition, % at 7.9 µM; actives 0.17% (n = 290,000); AID 1845; in the data active means inhibition above about 37%;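 further: 0% = vehicle and 100% = reference compound; higher means more ethidium bromide displaced from hairpin DNA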
MEKK2mut PB1 HTS: signal of MEK5 binding to mutant human MEKK2 PB1 domain | actives 0.35% (n = 290,000) | bead flow cytometry, Alexa488-MEK5 binding to MEKK2 mutant | percent response, % at 10 µM; in the data active means percent response above about 24%, passing the limit was not always enough
MEKK2 WT-MEK5: raises or lowers MEK5 binding to wildtype human MEKK2 PB1 domain | AID 1531 | bead flow cytometry, Alexa488-MEK5 binding to MEKK2 WT; actives lie on both sides | binding response (% of control), % at 10 µM | actives 1.1% (n = 290,000); in the data active means binding response below about 67% or above about 130%
MEKK3 PB1 HTS: raises or lowers MEK5 binding to the human MEKK3 PB1 domain | Q99759 | bead-based flow cytometry, Alexa488-MEK5 binding to MEKK3; actives lie on both sides; 0 = blocked by unlabeled MEK5, 100 = vehicle | binding response (% of control), % at 10 µM | actives 1.4% (n = 290,000) | AID 1529;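 active means binding response more than 3 SD above or below the average of its plate-row segment, actives on both sides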;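 further: Alexa488 bead fluorescence after subtracting the streptavidin-only scavenger bead signal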
dFosB act-2: enhances mouse delta FosB homodimer binding to DNA | shares compounds with dFosB act-1 | purified delta FosB, TAMRA-CDK5 oligo fluorescence polarization; normalised: neutral wells 0, positive control 100 | activation, % at 24.9 µM | 2,400 tested, under 10 active | AID 588690;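 active means highest replicate activation at or above 34% and every replicate reaching that threshold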;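 further: higher polarization means more probe DNA bound by delta FosB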
* = called active by the depositor.

For COc1cccc(/C=N/NC(=O)CN(C2=NS(=O)(=O)c3ccccc32)c2ccccc2)c1 the results were dFosB act-1 21.7*, DNA FID counter -18.2, MEKK2mut PB1 HTS -2.0, MEKK2 WT-MEK5 95.0, MEKK3 PB1 HTS 98.0 and dFosB act-2 -0.3.
Screening COc1ccc2nc(NC(=O)CS(=O)(=O)Cc3ccccc3)sc2c1 returned dFosB act-1 74.3*, DNA FID counter -3.4, MEKK2mut PB1 HTS 1.0, MEKK2 WT-MEK5 98.0, MEKK3 PB1 HTS 106.0 and dFosB act-2 -1.8.
`CCC(=O)Nc1ccc(NC(=O)c2oc3ccccc3c2C)cc1` gave dFosB act-1 4.2, DNA FID counter -30.3, MEKK2mut PB1 HTS 11.0, MEKK2 WT-MEK5 107.0 and MEKK3 PB1 HTS 105.0.
For COc1ccc(Cn2c(-c3ccc(OC)cc3)nc3c(c(=O)c4ccccc4n3C)c2=O)cc1 the results were DNA FID counter -4.8, MEKK2mut PB1 HTS 11.0, MEKK2 WT-MEK5 94.0 and MEKK3 PB1 HTS 102.0.
`CCOC(=O)Cn1cncc1-c1ccc([N+](=O)[O-])cc1` gave dFosB act-1 1.3, DNA FID counter -7.9, MEKK2mut PB1 HTS 1.0, MEKK2 WT-MEK5 101.0 and MEKK3 PB1 HTS 103.0.
O=C(CSCC(=O)Nc1cccc2ccccc12)Nc1cccc2ccccc12 was read as dFosB act-1 49.3*, DNA FID counter -15.0, MEKK2mut PB1 HTS 1.0, MEKK2 WT-MEK5 97.0, MEKK3 PB1 HTS 106.0 and dFosB act-2 3.2.
Screening O=C(Nc1cccc(-n2cnnn2)c1)c1cc2ccccc2o1 returned dFosB act-1 36.9*, DNA FID counter -13.6, MEKK2mut PB1 HTS 2.0, MEKK2 WT-MEK5 97.0, MEKK3 PB1 HTS 102.0 and dFosB act-2 6.4.
Screening CC1(C)CC(N=c2cc(-c3ccccc3)oc3ccc(Cl)cc23)CC(C)(C)N1 returned dFosB act-1 40.5*, DNA FID counter -1.0, MEKK2mut PB1 HTS -8.0, MEKK2 WT-MEK5 128.0, MEKK3 PB1 HTS 109.0 and dFosB act-2 -2.6.
CCCc1ccc(OCc2ccc(C(=O)N3CCSCC3)o2)cc1 was read as dFosB act-1 -6.9, DNA FID counter -29.8, MEKK2mut PB1 HTS 0.0, MEKK2 WT-MEK5 105.0 and MEKK3 PB1 HTS 103.0.
For Cc1ccc(NC(=S)Nc2cccc3cnccc23)c(C)c1 the results were dFosB act-1 -6.5, DNA FID counter 3.5, MEKK2mut PB1 HTS -2.0, MEKK2 WT-MEK5 94.0 and MEKK3 PB1 HTS 99.0.
For Cc1ccccc1N=C/C=C1\N(C)c2ccccc2C1(C)C the results were dFosB act-1 12.1, DNA FID counter -4.7, MEKK2mut PB1 HTS -2.0, MEKK2 WT-MEK5 75.0 and MEKK3 PB1 HTS 94.0.
Fc1ccccc1Cn1c2[n+](c3ccc(C(F)(F)F)cc31)CCCCC2 was read as dFosB act-1 3.7, DNA FID counter 7.6, MEKK2mut PB1 HTS -2.0, MEKK2 WT-MEK5 97.0 and MEKK3 PB1 HTS 102.0.
For CC(=O)Nc1sc(C)c(C)c1C(=O)OCC(=O)Nc1cc(S(C)(=O)=O)ccc1Cl the results were dFosB act-1 55.5*, DNA FID counter -3.0, MEKK2mut PB1 HTS -2.0, MEKK2 WT-MEK5 97.0, MEKK3 PB1 HTS 105.0 and dFosB act-2 -0.9.
Cc1ccc(S(=O)(=O)N2CCN(C(=O)C(Cc3ccccc3)NC(=O)c3ccccc3)CC2)cc1 (configuration not stated) was read as dFosB act-1 23.1* and dFosB act-2 3.4.
For CC1CCc2nc3ccc(S(=O)(=O)N4CCC(C(=O)N5CCCCCC5)CC4)cc3c(C(=O)O)c2C1 (configuration not stated) the results were dFosB act-1 -6.1, DNA FID counter -45.5, MEKK2mut PB1 HTS 0.0, MEKK2 WT-MEK5 103.0 and MEKK3 PB1 HTS 100.0.
For Nc1c(C(=O)NCc2cccs2)nnn1CC(=O)Nc1cccc(Cl)c1 the results were dFosB act-1 20.8*, DNA FID counter -2.5, MEKK2mut PB1 HTS -6.0, MEKK2 WT-MEK5 85.0, MEKK3 PB1 HTS 103.0 and dFosB act-2 -2.3.
`COc1ccc(-c2nn(-c3ccccc3)cc2CNC(C)Cn2cncn2)c(F)c1` (configuration not stated) gave dFosB act-1 -3.5, DNA FID counter 8.2, MEKK2mut PB1 HTS 0.0, MEKK2 WT-MEK5 104.0 and MEKK3 PB1 HTS 99.0.
For COc1ccc(C)cc1Nc1nc(N)c2ccccc2n1 the results were dFosB act-1 26.6*, DNA FID counter 9.7, MEKK2mut PB1 HTS 17.0, MEKK2 WT-MEK5 119.0, MEKK3 PB1 HTS 108.0 and dFosB act-2 0.9.
Screening CCc1cc2ccc(C)c(C)c2nc1SCC(=O)NNC(=O)c1ccco1 returned dFosB act-1 27.6*, DNA FID counter -39.3, MEKK2mut PB1 HTS -2.0, MEKK2 WT-MEK5 95.0, MEKK3 PB1 HTS 99.0 and dFosB act-2 1.2.
Nc1nonc1-n1nnc(C(=O)N/N=C/c2ccc3c(c2)OCO3)c1-c1ccccc1 was read as dFosB act-1 18.0*, DNA FID counter -19.3, MEKK2mut PB1 HTS -2.0, MEKK2 WT-MEK5 97.0, MEKK3 PB1 HTS 100.0 and dFosB act-2 1.2.
CCCN(CC(=O)Nc1ccccc1OC)C(=O)CN1C(=O)NC2(CCCCC2)C1=O was read as dFosB act-1 -14.4.
Screening Cc1ccccc1OCCOc1cccc(/C=N/NC(=O)Cc2nnc(N)s2)c1 returned dFosB act-1 48.5*, DNA FID counter -25.1, MEKK2mut PB1 HTS -5.0, MEKK2 WT-MEK5 99.0, MEKK3 PB1 HTS 98.0 and dFosB act-2 -1.4.
For CCn1c(CSCc2ccc(Cl)cc2)nnc1SCC(=O)Nc1cccc(C(=O)O)c1 the results were dFosB act-1 -7.6, DNA FID counter -39.9, MEKK2mut PB1 HTS 4.0, MEKK2 WT-MEK5 102.0 and MEKK3 PB1 HTS 107.0.
Cc1cccc(NC(=O)Cn2nnc(C(=O)Nc3ccc(F)c(Cl)c3)c2N)c1 was read as dFosB act-1 89.7*, DNA FID counter -21.8, MEKK2mut PB1 HTS 3.0, MEKK2 WT-MEK5 100.0, MEKK3 PB1 HTS 101.0 and dFosB act-2 0.9.
`COc1ccc(OC)c(/C=N/NC(=O)c2[nH]nc3c2CCc2ccccc2-3)c1` gave dFosB act-1 22.8*, DNA FID counter -6.9, MEKK2mut PB1 HTS -1.0, MEKK2 WT-MEK5 104.0, MEKK3 PB1 HTS 105.0 and dFosB act-2 0.5.
For Cc1c(Cl)cccc1NC(=O)CCNC(=O)N1CC(=O)Nc2ccccc21 the results were dFosB act-1 23.4*, DNA FID counter -15.8, MEKK2mut PB1 HTS -2.0, MEKK2 WT-MEK5 95.0, MEKK3 PB1 HTS 99.0 and dFosB act-2 6.5.
COc1ccc(NC(=O)COc2ccc(C)cc2)c([N+](=O)[O-])c1 was read as DNA FID counter 4.9, MEKK2mut PB1 HTS -8.0, MEKK2 WT-MEK5 95.0 and MEKK3 PB1 HTS 91.0.
`COc1ccc(C(CCN2CCN(c3ccccc3)CC2)c2c(OC)cc(OC)c3c(-c4ccccc4)cc(=O)oc23)cc1` (configuration not stated) gave dFosB act-1 19.6*, MEKK2mut PB1 HTS 3.0, MEKK2 WT-MEK5 77.0, MEKK3 PB1 HTS 70.0 and dFosB act-2 2.2.
